According to ChEMBL document CHEMBL3988442, “University of Dundee, Small-Polar-MMV Screening Library” (2021):
The campaign covered roughly 69,000 compounds. About 420 (0.61%) showed an effect of 50% or more. This excerpt belongs to a sample that is enriched for strong results.

Each compound was assayed against T1, Histidine--tRNA ligase (Leishmania infantum) (UniProt A4I591) (assay: Leishmania infantum Histidine tRNA synthetase (LdHisRS)). Details: 30 µM.
T1 sequence (whole entry): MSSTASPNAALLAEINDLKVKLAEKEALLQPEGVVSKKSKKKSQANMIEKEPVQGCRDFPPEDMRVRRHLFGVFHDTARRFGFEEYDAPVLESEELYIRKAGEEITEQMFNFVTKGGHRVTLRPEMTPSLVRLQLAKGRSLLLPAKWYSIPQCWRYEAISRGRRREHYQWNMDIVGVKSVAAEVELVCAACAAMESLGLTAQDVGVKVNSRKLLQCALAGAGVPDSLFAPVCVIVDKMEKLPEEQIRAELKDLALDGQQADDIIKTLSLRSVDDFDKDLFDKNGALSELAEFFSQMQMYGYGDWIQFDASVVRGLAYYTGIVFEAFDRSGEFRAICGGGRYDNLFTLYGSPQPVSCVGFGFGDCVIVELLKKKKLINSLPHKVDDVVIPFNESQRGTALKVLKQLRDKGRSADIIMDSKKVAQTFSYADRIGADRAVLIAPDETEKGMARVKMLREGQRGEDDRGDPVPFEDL
Assay type: functional
Set-up: scale not given: in the data most compounds retested in dose-response had high values
CC(C(=O)Nc1ccnn1C(C)C)N1CCc2nn(C)c(=O)cc2C1 (stereo not given) showed a Percent Effect of 25%.
With CC(=O)N1CC[C@H]2OCC[C@@H](C(=O)NCc3ccco3)[C@@H]2C1 the Percent Effect was 10.1%.
Compound Cn1nc2c(cc1=O)CN(Cc1coc(-c3ccc(F)cc3)n1)CC2 has a Percent Effect of 90.3%.
With COc1ccc(C(NCc2cccc(C#N)c2)C2CC2)cc1 (stereo not given) the Percent Effect was 3.8%.
Cc1cc(C(=O)NCC(F)(F)F)c2c(C3CCNCC3)noc2n1 showed a Percent Effect of 19.3%.
In the case of COc1ccc(CC(=O)N2C[C@@H]3COC[C@]3(CN(C)C)C2)cc1, the Percent Effect is reported as -47.1%.
COC[C@@]12CC[C@@H](N3CCOCC3)C[C@H]1CCN(c1ncccc1F)C2 was tested, and the Percent Effect was 19.4%.
COC[C@@H]1CC[C@H]2[C@H](CCN2C(=O)c2ccncc2F)O1 was tested, and the Percent Effect was 22.6%.
With CCn1nc2c(cc1=O)CN(Cc1nc(-c3ccco3)no1)CC2 the Percent Effect was 33%.
For Cc1nccc(C2CN(Cc3ccc(-c4ccccc4C(=O)O)o3)C2)n1, the Percent Effect was 12.7%.
For CCNC(=O)CN1CCN(c2cc(C)nc(-c3ccncc3)n2)CC1, the Percent Effect was 30.1%.
For CCCn1cc(-c2cc(-c3cnc(OC)nc3)c(C#N)c(N)n2)c(C)n1, the Percent Effect was 16.4%.
With Cc1nc(-c2ccc(CC(=O)N3CCNC(=O)C3)cc2)cs1 the Percent Effect was -9.09%.
O=C(Nc1nccs1)c1csc(NC2CCCC2)n1 gave a Percent Effect of 66.3%.
In the case of CCCN1C[C@H]2CC[C@@H]1CN(Cc1ccc(Cn3cccn3)cc1)C2, the Percent Effect is reported as 17.5%.
With N#Cc1cccc(CN2CCN(C(=O)C3CCC3)[C@@H]3CS(=O)(=O)C[C@@H]32)c1 the Percent Effect was 23.3%.
CCc1ccc(C(=O)NCCNc2ncccn2)cc1 was tested, and the Percent Effect was 2.63%.
Work on COCCN(C)C(=O)c1nc2c(s1)CCCN2C yielded a Percent Effect of 24.6%.
Compound O=C1CC(c2ccc(C(=O)O)cc2)c2ncn(-c3ccc(F)cc3)c2N1 (stereo not given) has a Percent Effect of 81.7%.
In the case of COC[C@]12COC[C@H]1CN(Cc1ccc3c(c1)OCO3)C2, the Percent Effect is reported as 1.98%.
Cn1cc(Br)cc(NC(=O)Cc2cccs2)c1=O showed a Percent Effect of 34%.
With CCC1CN(CC(=O)NCCN2CCCCCC2)c2ccccc2S1 (stereo not given) the Percent Effect was 51.1%.
CC(=O)N1C[C@@H]2CC[C@H](C1)N(C(=O)CCc1n[nH]c3c1CCCC3)C2 was tested, and the Percent Effect was 17.7%.
With COc1ncccc1CN1C[C@@H]2C[C@@H](C(=O)NCC3CC3)N(C)[C@@H]2C1 the Percent Effect was 24.8%.
O=c1[nH]nc(CNc2cncc(Br)c2)[nH]1 showed a Percent Effect of 11.1%.
COc1cc(CN2C[C@@H]3CNC(=O)[C@H](C)[C@@H]3C2)cc(OC)c1 showed a Percent Effect of 21.1%.
CC(C)CN1C[C@H]2CCN(C(=O)C3CCCO3)CC[C@H]2S1(=O)=O (stereo not given in full) was tested, and the Percent Effect was 13.8%.
Work on COc1ccc(-n2cc(CNC(=O)c3ccccn3)nn2)cc1 yielded a Percent Effect of 18.8%.
In the case of Cn1cc(-c2c(C#N)c(N)nc3c2CCc2[nH]ccc2-3)cc1C#N, the Percent Effect is reported as 68.4%.
Work on CN(C(=O)c1ccccn1)c1nnc(C2CCOC2)s1 (stereo not given) yielded a Percent Effect of 5.59%.
c1cnnc(N2CCCC(NCc3nc(-c4ccco4)no3)C2)c1 (stereo not given) gave a Percent Effect of 0.926%.
Work on NC(=O)c1ccc(N2CCCCC2)c(NC(=O)c2cc(F)ccc2F)c1 yielded a Percent Effect of 18.3%.
In the case of CC(C)[C@H](NC(=O)N1CCC(Cc2ccccc2)CC1)C(=O)O, the Percent Effect is reported as -2.5%.
Compound COc1cc(-n2cc(CCO)cn2)ccc1NC(C)=O has a Percent Effect of 31.6%.
Compound CC(CCc1cccn1C)NC(=O)Nc1cccn(C)c1=O (stereo not given) has a Percent Effect of 38.4%.
For Cc1cccc(CN2C(=O)CO[C@@H]3CN(Cc4cnn(C)c4)C[C@H]32)c1, the Percent Effect was 23.1%.
In the case of CCn1nc2c(cc1=O)CN(Cc1cc(C)on1)CC2, the Percent Effect is reported as 21.2%.
CN(CCO)Cc1nnc(C2CCN(C[C@H]3[C@@H]4CNC[C@@H]43)CC2)n1C gave a Percent Effect of 9.38%.
Work on Cc1cc(C(=O)Nc2cccn(Cc3ccccc3)c2=O)no1 yielded a Percent Effect of 23.9%.
Compound c1cc(-c2ccc3c(c2)C2(CCNCC2)CC3)ccn1 has a Percent Effect of 13.8%.
With Cn1c(NCCN2CCCCCC2)c(C#N)c(=O)n(C)c1=O the Percent Effect was 24.7%.
Work on CC(C)N1CCN2C(=O)N(C3CCCCC3)C[C@H]2C1 yielded a Percent Effect of 18.9%.
In the case of COCCCN(C)C(=O)Cn1cccc(OC)c1=O, the Percent Effect is reported as 107%.
Cn1ccc(CN2CCC(CC(=O)NC3CCCC3)CC2)cc1=O showed a Percent Effect of -8.33%.
In the case of CCc1cc(N2CCSCC2)n2nc(C)c(C)c2n1, the Percent Effect is reported as -0.971%.
In the case of CCN(CC)Cc1cn2c(n1)CN(C(=O)c1cnccn1)CC2, the Percent Effect is reported as 9.02%.
Cn1nc2c(cc1=O)CN(CCc1nc3ccccc3c(=O)[nH]1)CC2 was tested, and the Percent Effect was 53.9%.
In the case of CCSCCC(C)NC(=O)Nc1cccn(C)c1=O (stereo not given), the Percent Effect is reported as 29.5%.
Cc1noc([C@H]2C[C@H]3OCC[C@H]3N(S(=O)(=O)C3CC3)C2)n1 was tested, and the Percent Effect was 13.3%.
In the case of Cc1nnsc1CN1C[C@@H]2CC[C@H](C1)N(Cc1ccccc1)C2, the Percent Effect is reported as 8.33%.
In the case of CCC[C@@H]1CN(C(=O)c2ccccc2-c2ccccc2)C[C@H]1N(C)C, the Percent Effect is reported as 8.57%.
With COCCN1C(=O)[C@H]2CC[C@@H]1CN(C(=O)COc1ccc(F)c(Cl)c1)C2 the Percent Effect was -13.3%.
Compound CCN1C(=O)CO[C@@H]2CN(C(=O)C3CCOCC3)C[C@H]21 has a Percent Effect of 20.6%.
O=C(C[C@H]1[C@H]2CN(Cc3ccsc3)C[C@@H]12)N1CCCC1 was tested, and the Percent Effect was 15.5%.
CCOc1ccc2nc(CN3CCOC(CN)C3)ccc2c1 (stereo not given) was tested, and the Percent Effect was 13.4%.
Work on Cc1ccccc1N1CCN(c2nc(N(C)C)nc3c2CCNC3)CC1 yielded a Percent Effect of 58.6%.
CN1CCN(S(=O)(=O)c2ccc(Sc3nccn3C)nc2)CC1 gave a Percent Effect of -3.37%.
With O=C(Nc1ccc(=O)n(Cc2ccccc2Cl)c1)C1CC1 the Percent Effect was 114%.
N#Cc1c(SCCN2CCCCC2)sc2c(O)cc(O)nc12 was tested, and the Percent Effect was 24.7%.
Compound Cn1nccc1C(=O)N1C[C@@H]2CC[C@H](Oc3cccc(F)c3)[C@@H]2C1 has a Percent Effect of 18%.
With Cc1cc2nc(SCC(=O)N3CCCC3)n(C)c(=O)c2[nH]1 the Percent Effect was 5.26%.
Compound O=C(c1cc(-c2ccco2)nc2c(Cl)cccc12)N1CC[C@H]2CNC[C@H]21 has a Percent Effect of 40%.
Compound Cc1nc(-c2ccc(CC(=O)N3CCN(C(=O)C4CC4)CC3)cc2)cs1 has a Percent Effect of 21.2%.
Work on Cc1ccc(N2CCc3sc(C(=O)N4CCOCC4)cc32)nn1 yielded a Percent Effect of 50%.
In the case of Cn1cc(NC(=O)N2CCC2c2ccccc2)ccc1=O (stereo not given), the Percent Effect is reported as 108%.
CN(C)C(=O)N1C[C@@H]2COC[C@]2(CNS(C)(=O)=O)C1 showed a Percent Effect of 4.51%.
Compound O=C1CCC(C(=O)Nc2cnn(-c3ccccc3Cl)c2)N1 (stereo not given) has a Percent Effect of 19.5%.
For CC(=O)Nc1ccc2nc(CN(C)Cc3noc(C)n3)ccc2c1, the Percent Effect was 18.4%.
With O=C(Cn1c(-c2ccco2)cc2cccnc21)N1CCCC1 the Percent Effect was 76.5%.
With O=C(c1ccccn1)N1C[C@@H]2CC[C@H](C1)N(C(=O)CCc1ccsc1)C2 the Percent Effect was 10.4%.
With Cc1ccc(-c2nnc(CN3CCOC(Cn4cncn4)C3)o2)cc1 (stereo not given) the Percent Effect was 3.39%.
N#Cc1ccc(C(=O)N2CC[C@H]3[C@H]2CCN3CC2CCOCC2)cc1 gave a Percent Effect of -5.77%.
Cc1nccn1-c1nccnc1C1CCCN(C2CCCC2)C1 (stereo not given) showed a Percent Effect of -4.2%.
With Cc1nonc1CN(C)c1nc(-c2cccnc2)nc2c1CCNC2 the Percent Effect was 67.5%.
CC(C)Cc1ccc(S(=O)(=O)Nc2ccc(=O)n(C)c2)cc1 gave a Percent Effect of 91%.
Nc1nc2c(s1)C(c1c(F)cccc1Cl)CC(=O)N2 (stereo not given) was tested, and the Percent Effect was 90%.
O=C1[C@@H]2CN(c3ncccc3Cl)C[C@]2(C(=O)O)CN1CC1CC1 gave a Percent Effect of 3.28%.
COCC(=O)N1C[C@@H](OCc2cccnc2)[C@H]2OCCC[C@@H]21 showed a Percent Effect of 14.6%.
Compound Cc1cc(=O)n(CC(=O)Nc2cccc(Cl)c2)nc1C has a Percent Effect of 2.4%.
For Cc1nnc(N2C[C@H](C(=O)NCc3ccco3)[C@@H]3CCO[C@@H]3C2)s1, the Percent Effect was 16.8%.
CS(=O)(=O)c1ccc(CN2C[C@H]3CC[C@@H]2CN(c2ncccn2)C3)cc1 was tested, and the Percent Effect was 15%.
For CC(C)c1ccc(C(CN)N2CCc3sccc3C2)cc1 (stereo not given), the Percent Effect was 17.8%.
In the case of CNc1cc(-c2cccc(CN)c2)c2cc[nH]c2n1, the Percent Effect is reported as 68.7%.
FC1(F)CCN(c2ccccc2)CC12CCN(c1ncccn1)C2 (stereo not given) was tested, and the Percent Effect was 21.4%.
Compound Cc1nc(CNCc2cccc(OC34CCCN(CC3)C4)c2)n[nH]1 (stereo not given) has a Percent Effect of 24.7%.
With FC1(F)CCN(Cc2cccnc2)CC12CCN(c1ccccn1)C2 (stereo not given) the Percent Effect was 19.6%.
In the case of CN(C)C(=O)CN1CC[C@H]2CN(S(C)(=O)=O)C[C@@H]2C1=O, the Percent Effect is reported as 15.5%.
Work on CC(C)NC(=O)[C@@]12CCO[C@@H]1CCN(Cc1ccco1)C2 yielded a Percent Effect of 15.1%.
Compound CN(C)CCO[C@H]1CN(Cc2ccc3c(c2)OCO3)[C@@H]2COC[C@H]12 has a Percent Effect of 17.1%.
For Cc1noc(C)c1CN1CC[C@H]2OCC[C@@H](C(=O)N3CCCO3)[C@H]2C1, the Percent Effect was 20%.
CN(C)CCN1C[C@@H]2CN(c3ccccc3)C[C@@H]2C1=O was tested, and the Percent Effect was 6.36%.
With COc1ccc(N)c(N2CCN(C(C)=O)CC2)n1 the Percent Effect was 61.6%.
For CCCn1nc2c(cc1=O)CN(Cc1nc(-c3ccco3)no1)CC2, the Percent Effect was 5.5%.
Compound CS(=O)(=O)N[C@@H]1COC[C@@H]2CN(Cc3ccoc3)C[C@@H]21 has a Percent Effect of 6.94%.
COCCc1ncc(-c2c(C#N)c(N)nc3c2CCc2[nH]ccc2-3)cn1 showed a Percent Effect of 103%.
For COc1ccc(CN2CCn3cccc3C2C)cc1F (stereo not given), the Percent Effect was 29.5%.
CCc1ccccc1OCCN(C)C(=O)CN1CCCC1 was tested, and the Percent Effect was 22.2%.
CS(=O)(=O)N1CCC2(CC1)CN(CCn1cccn1)C(=O)CO2 was tested, and the Percent Effect was 65.8%.
COCCCN1C(=O)CC[C@H]2CN(Cc3ncc[nH]3)CC[C@H]21 showed a Percent Effect of -49.3%.
In the case of Cc1cc2n(n1)CCN(c1nc(N(C)C)nc3c1CCNC3)C2, the Percent Effect is reported as 36.7%.
Compound COc1cc(CNCCn2cc(C)cn2)cc2c1OCCO2 has a Percent Effect of 9.17%.
For CCn1ncc(-c2cc(C(F)(F)F)nc(N3CCC(N)CC3)n2)c1C, the Percent Effect was 15.1%.
O=C1CC(c2cccc(Cl)c2)c2snc(C(=O)O)c2N1 (stereo not given) gave a Percent Effect of 1.72%.
COCCn1cc(NC(=O)NC(C)CCc2ccccc2)ccc1=O (stereo not given) gave a Percent Effect of 98.3%.
For Cn1cc(C(=O)N2CC[C@@H]3[C@@H]2CCN3Cc2cccc(C#N)c2)cn1, the Percent Effect was 3%.
COC(=O)CN1N=C(C(=O)N2CCCC2)S(=O)(=O)c2ccccc21 was tested, and the Percent Effect was 12.2%.
Cc1noc([C@H]2C[C@H]3OCC[C@H]3N(C3CCC3)C2)n1 showed a Percent Effect of -1.06%.
Work on Cn1cc(NC(=O)NCc2ccoc2)ccc1=O yielded a Percent Effect of 120%.
Compound CCN(CCN(C)C)c1nc(CCN)nc2sc(C)c(C)c12 has a Percent Effect of 54%.
Work on CC(C)(C)CC(=O)Nc1ccccc1SCC(N)=O yielded a Percent Effect of 9.57%.
